In PubChem BioAssay AID1004 (SRMLSC, 2008):
The source made the active and inactive calls.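 The calls were made as follows: active = viability at 10 µM of 29.74% or lower, 3 SD below the compound median; inactive = the rest.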

Assay: viability of HCT116 lacking mutant beta-catenin – cell-based, DP diverse set, validation, pilot screen (AID 1004)
Conditions: HCT116 (mutant beta-catenin deleted) viability, CellTiter-Glo, 60 h; at 10 µM; stronger effect = lower value

**Q.** With `Cc1c(C)c2c(c(C)c1O)CCC(C)(COc1ccc(CC3SC(=O)NC3=O)cc1)O2` (centres undefined) as the compound, how does the viability read?
**A.** 92% (inactive)

**Q.** Which viability does the source give for `C[C@@H]1CC2C3CCC4=CC(=O)C=CC4(C)[C@@]3(F)[C@@H](O)CC2(C)[C@@]1(O)C(=O)CO` (some centres undefined) here?
**A.** 99.5% (inactive)

**Q.** With `CC1(C)CCC[C@@](C)([C@H]2CC[C@]3(C)[C@@H]2[C@H](O)C[C@@H]2[C@@]4(C)CC[C@H](O)C(C)(C)[C@@H]4[C@@H](O)C[C@]23C)O1` as the compound, how does the viability read?
**A.** 97.9% (inactive)

**Q.** For `C=CC1(C)CC(=O)C2(O)C(C)(O1)C(OC(C)=O)C(O)C1C(C)(C)CCC(O)C12C` (centres undefined), which viability is on record?
**A.** 86% (inactive)

**Q.** Which viability does the source give for `C=CCc1ccc(O)c(-c2cc(CC=C)ccc2O)c1` here?
**A.** 99.2% (inactive)

**Q.** With `Nc1nc2ncc(CNc3ccc(C(=O)NC(CCC(=O)O)C(=O)O)cc3)nc2c(=O)[nH]1` (centres undefined) as the compound, how does the viability read?
**A.** 95.3% (inactive)

**Q.** Which viability does the source give for `O=C1OC2(c3ccc(O)cc3Oc3cc(O)ccc32)c2ccccc21` here?
**A.** 96.5% (inactive)

**Q.** For `CCCC[C@@H](C=O)NC(=O)[C@H](CC(C)C)NC(=O)[C@H](CC(C)C)NC(C)=O`, which viability is on record?
**A.** 8.45% (active)

**Q.** For `Cc1ccc2c(c1)C(=O)C1(O)CCN(c3ccccc3)C1=N2` (centres undefined), which viability is on record?
**A.** 91% (inactive)

**Q.** Which viability does the source give for `O=C1CCC(N2C(=O)c3ccccc3C2=O)C(=O)N1` (centres undefined) here?
**A.** 96.1% (inactive)

**Q.** Which viability does the source give for `CSc1ccc(/C=C2/C(C)=C(CC(=O)O)c3cc(F)ccc32)cc1` here?
**A.** 96% (inactive)

**Q.** Which viability does the source give for `CC1=C(/C=C/C(C)=C/C=C/C(C)=C/C(=O)O)C(C)(C)CCC1` here?
**A.** 96.5% (inactive)

**Q.** For `C=C(C)[C@H]1CC=C(CO)CC1`, which viability is on record?
**A.** 99.5% (inactive)

**Q.** For `C[C@@H]1CC[C@]2(C(=O)O)CC[C@]3(C)C(=CCC4[C@@]5(C)C[C@@H](O)[C@H](O)[C@@](C)(CO)C5[C@H](O)C[C@]43C)C2[C@H]1C` (some centres undefined), which viability is on record?
**A.** 95.4% (inactive)
